The values below come from PubChem BioAssay.

As usually defined, the inhibition is the change of the read-out against control, counted positive when it falls. Usually AC50 stands for the midpoint of the concentration-response curve, whichever way the signal moves.

The structures appear in SMILES notation. Records with an inconclusive call do not appear. The source made the active and inactive calls.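 How the source made its calls, unless noted: active means compounds lowering colon cancer cell viability after pretreatment blocking the GSK3B kinase; inactive means the rest.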

Assay [1] is described as follows: stimulators of insulin release from INS-1E, primary screen, cell-based, 5 mM glucose, NPC library (AID 1117329;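 active means compound raises insulin release from rat beta cells at 5 mM glucose, no numeric limit stated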). The note with it: rat INS-1E insulin secretion, at 10 µM, stronger effect = higher value.
A short description of assay [2]: growth inhibition of GSK3B-pretreated HCT116 cells – cell-based, CellTiter-Glo, 0.2 to 20 µM (AID 1117336). The note with it: HCT116 viability after GSK3B inhibitor, at 20 µM, stronger effect = higher value. For orientation: Cellular ATP, detected with luciferase, serves as a proxy for viable cell number.
Assay [3] can be described thus: inhibition of endothelial tube formation, primary screen, imaging, VEGF stimulated, CD31 staining, tube area, NPC library (AID 1117340;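 active means compound that reduces growth-factor-driven endothelial tube area in a mixed cell culture, no cutoff stated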). The note with it: VEGF-stimulated ADSC/ECFC co-culture, at 10 µM, stronger effect = higher value.
Assay [4] in a line: glucagon-like peptide 1 release enhancers, primary assay, NCI-H716 cell line, NPC library (AID 1117341;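 active means compound raises GLP1 secretion from the human gut endocrine cells, with no numeric limit stated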). The conditions noted are these: NCI-H716 cells, at 10 µM, stronger effect = higher value.
A short description of assay [5]: HCT116 colon cancer cell growth inhibition, primary screen, CellTiter-Glo luminescence, NPC library (AID 1117342;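 active means compounds that lower survival of HCT116 colon cancer cells in the luminescence readout, no numeric limit stated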). The conditions noted are these: at 20 µM (top of the series).
Assay [6] can be described thus: CellTiter-Glo luminescent readout of SW480 viability loss, NPC library primary (AID 1117343;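 active means compounds that lower viability of the colon cancer cells in the luminescence readout, with no numeric limit stated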). The note with it: CellTiter-Glo luminescence; at 20 µM (top of the series).
Assay [7] is described as follows: decreased DLD-1 cellular survival, CellTiter-Glo luminescent readout, NPC compound collection, primary HTS (AID 1117346;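 active means compounds that lower survival of DLD-1 colon cancer cells in the luminescence readout, no cutoff given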). The note with it: DLD-1 viability, CellTiter-Glo luminescence; at 20 µM (top of the series).
Assay [8] concerns the target 6-phosphogluconate dehydrogenase, decarboxylating (Homo sapiens) (UniProt P52209). As to the kind of experiment: 6PGD enzyme inhibitors, primary screen, biochemical, human, recombinant enzyme, NADPH absorbance (AID 1159550;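 active means at least 20% inhibition of 6-phosphogluconate dehydrogenase activity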). The conditions noted are these: recombinant 6PGD, NADPH absorbance 341 nm; at 10 µM; stronger effect = higher value.
Assay [9] can be described thus: differential killing of epithelial or mesenchymal cells, primary screen, imaging, PC-3E GFP, TEM4-18 mCherry, co-culture (AID 1345086;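 active means compounds killing one labelled cell type while sparing the other, by normalised counts and ratio limits, not self-fluorescent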;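 on all read-outs here: cells exposed to compound for 72 h before imaging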;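 on red/green cell ratio (normalised): normalised mesenchymal count divided by normalised epithelial count so high means epithelial killing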). The conditions noted are these: imaging cell counts, at 1 µM; for red/green cell ratio (normalised): actives lie on both sides, counts scaled to control wells, 1 = unselective.
Assay [10] in a line: growth inhibition of DIPG glioma cells, dose response, cell-based, SU-DIPG-XVII, MIPE5.0, CellTiter-Glo, qHTS (AID 1347060; cut-off not given, nearly all actives have AC50 up to about 26 µM;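 on AC50: cells exposed to compound for 48 hours before viability readout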). The note with it: SU-DIPG-XVII viability, CellTiter-Glo ATP luminescence.
The nature of assay [11]: growth inhibition of DIPG glioma cells, dose response, cell-based, SU-DIPG-XIII, MIPE4.0, CellTiter-Glo, qHTS (AID 1347061; cut-off not given, nearly all actives have AC50 up to about 37 µM;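 further: cells exposed to compound for 48 hours before readout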). The conditions noted are these: SU-DIPG-XIII viability, CellTiter-Glo ATP luminescence.
Assay [12] in a line: growth inhibition of DIPG glioma cells, dose response, cell-based, JHH-DIPG-1, MIPE4.0, CellTiter-Glo, qHTS (AID 1347062; cut-off not given, nearly all actives have AC50 up to about 27 µM;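 on AC50: cells exposed to compound for two days before readout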). The note with it: JHH-DIPG-1 viability, CellTiter-Glo ATP luminescence.
The nature of assay [13]: growth inhibition of DIPG glioma cells, dose response, cell-based, SU-DIPG-IV, MIPE4.0, CellTiter-Glo, qHTS (AID 1347063; cut-off not given, nearly all actives have AC50 up to about 30 µM;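 further: compound exposure lasted 48 hours before the viability readout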). The conditions noted are these: SU-DIPG-IV viability, CellTiter-Glo ATP luminescence.
Assay [14] is described as follows: growth inhibition of DIPG glioma cells, dose response, cell-based, SU-DIPG-XIII, MIPE5.0, CellTiter-Glo, qHTS (AID 1347064; cut-off not given, nearly all actives have AC50 up to about 23 µM). The conditions noted are these: SU-DIPG-XIII viability, CellTiter-Glo ATP luminescence.
The mark [15] stands for this setting: measured here: epithelial PC-3E GFP cell survival.
The mark [16] stands for this setting: measured here: mesenchymal TEM4-18 mCherry cell survival.

Sequence of 6-phosphogluconate dehydrogenase, decarboxylating (Homo sapiens) (P52209 whole entry, looked up): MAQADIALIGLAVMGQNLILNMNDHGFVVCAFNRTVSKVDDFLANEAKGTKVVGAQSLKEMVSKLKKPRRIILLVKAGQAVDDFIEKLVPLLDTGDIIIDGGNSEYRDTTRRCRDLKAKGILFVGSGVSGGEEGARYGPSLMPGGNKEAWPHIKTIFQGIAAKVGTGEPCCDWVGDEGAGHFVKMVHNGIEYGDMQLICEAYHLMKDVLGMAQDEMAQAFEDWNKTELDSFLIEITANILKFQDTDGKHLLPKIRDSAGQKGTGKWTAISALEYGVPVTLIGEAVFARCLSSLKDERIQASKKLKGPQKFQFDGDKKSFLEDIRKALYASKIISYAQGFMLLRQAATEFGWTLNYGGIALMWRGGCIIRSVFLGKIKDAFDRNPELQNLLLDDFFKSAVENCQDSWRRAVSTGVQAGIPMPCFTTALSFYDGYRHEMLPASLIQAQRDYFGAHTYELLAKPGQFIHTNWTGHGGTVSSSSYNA

As for `CNC[C@H](O)c1cccc(O)c1`, the insulin secretion stimulation in assay [1] was 0% (inactive). Besides, the viability decrease in assay [2] is -4.6% (inactive). For the same compound, in assay [3], the tube area decrease is -2.9% (inactive). For the same compound, the GLP1 secretion stimulation in [4] is 1.4% (inactive). In addition, in assay [5], the inhibition of viability was 3.8% (inactive). For the same compound, the viability decrease (inhibition) was 12.3% (inactive) in [6] and -9.9% (inactive) in [7]. In [8], the inhibition is 10.8% (inactive). Further, in [9], the red/green cell ratio (normalised) was 1.3 (inactive). Further, the normalised cell number in assay [9] (setting [15]) worked out at 0.85; in [9] (setting [16]) it was 1.11. Further, the call in assay [10], in [11], in [12], in assay [13] and in assay [14] was inactive.

In the case of `CCOC(=O)C(C)(C)Oc1ccc(Cl)cc1`, the insulin secretion stimulation in assay [1] is -0.8% (inactive). Besides, in [2], the viability decrease was -28.2% (inactive). Also, in assay [3], the tube area decrease is -5.8% (inactive). The GLP1 secretion stimulation in assay [4] was -1.1% (inactive). Moreover, the inhibition of viability in assay [5] is -9.77% (inactive). The viability decrease (inhibition) in assay [6] is 7.5% (inactive); in assay [7], -40.7% (inactive). The inhibition in assay [8] is -1.28% (inactive). Besides, the red/green cell ratio (normalised) in [9] is 0.94 (inactive). The normalised cell number in assay [9] (setting [15]) was determined as 1.28; in assay [9] (setting [16]), 1.2. The result in [10], in [11], in assay [12] and in [14] was inactive.

In the case of `OC[C@H]1O[C@@H](O[C@@H]2[C@@H](CO)O[C@](O)(CO)[C@H]2O)[C@H](O)[C@@H](O)[C@H]1O`, the insulin secretion stimulation in assay [1] was 0.5% (inactive). The viability decrease in [2] is -11.1% (inactive). In assay [3], the tube area decrease is -2.5% (inactive). Further, the GLP1 secretion stimulation in assay [4] is 0.8% (inactive). In addition, the inhibition of viability in assay [5] was 10% (inactive). Also, the viability decrease (inhibition) in assay [6] was 86.9% (active); in [7], -4.2% (inactive). In assay [8], the inhibition is 0.0837% (inactive). Also, the red/green cell ratio (normalised) in assay [9] is 1.2 (inactive). For the same compound, the figures for the normalised cell number in [9] (setting [15]) and in assay [9] (setting [16]) were 1.03 and 1.23, respectively. Also, the call in [10], in assay [11], in assay [13] and in [14] was inactive.

Turning to `Cn1cnc2c1c(=O)[nH]c(=O)n2C`, in assay [1], the insulin secretion stimulation is 2.3% (inactive). The viability decrease in [2] is 5% (inactive). For the same compound, the tube area decrease in assay [3] is 15.1% (inactive). The GLP1 secretion stimulation in assay [4] was -0.4% (inactive). The inhibition of viability in assay [5] is 6.3% (inactive). The viability decrease (inhibition) in assay [6] is -8.1% (inactive); in assay [7] it was -19.1% (inactive). In addition, the inhibition in assay [8] was -1.33% (inactive). Moreover, the red/green cell ratio (normalised) in assay [9] was 0.94 (inactive). The normalised cell number in assay [9] (setting [15]) worked out at 0.96; in assay [9] (setting [16]), 0.9. The result in [10] and in [14] was inactive. In addition, the AC50 in [11] was 23.5 µM (active); in assay [12], 23.5 µM (active); in [13], 10.5 µM (active).

On to `CC1=CC(=O)c2ccccc2C1=O`, for which, in assay [1], the insulin secretion stimulation was -1.3% (inactive). For the same compound, the viability decrease in assay [2] was 72.6% (active). Also, the tube area decrease in assay [3] was 26.3% (inactive). In addition, the GLP1 secretion stimulation in [4] is -6% (inactive). In addition, the inhibition of viability in [5] is 37.5% (inactive). Besides, the results for the viability decrease (inhibition) in assay [6] and in [7] were 122% (active) and 103% (active), respectively. Also, in assay [8], the inhibition is 12.5% (inactive). The red/green cell ratio (normalised) in [9] was 0.99 (inactive). In addition, the normalised cell number in [9] (setting [15]) is 1.09; in assay [9] (setting [16]), 1.08. For the same compound, the half-maximal activity concentration (AC50) in assay [10] is 23.5 µM (active); in assay [11] it was 23.5 µM (active); in assay [12], 8.33 µM (active); in assay [13], 26.4 µM (active).
